Source: PubChem BioAssay
The source made the active and inactive calls.

What was measured:
[1] = test system: Plasmodium falciparum Sir2 (PF13_0152, Sir2A); assay: Plasmodium falciparum Sir2A binding compounds – biochemical, small-molecule microarray, 635 nm fluorescence, primary screen (AID 1098); settings: fluorescence 635 nm, higher = more signal;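 also: score merges spot fluorescence intensity with its signal-to-noise ratio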
[2] = probe aDKK1 binding to arrayed compounds – biochemical, biotinylated probe, 635/667 nm fluorescence, primary screen (AID 1099); settings: small-molecule microarray, higher = more signal;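 also: score merges 667nm spot fluorescence with signal to noise across triplicate slides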
[3] = probe aCHRDL2 binding to arrayed compounds – biochemical, biotinylated probe, 635/667 nm fluorescence, primary screen (AID 1100); settings: small-molecule microarray, higher = more signal
[4] = change in splice reporter luminescence, either direction, cell-based, HEK293, spliceosome inhibition project, primary screen (AID 1101); settings: HEK293 splicing luciferase reporter, 24 h, higher = more signal, called active from +8 up or from −8 down;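 also: HEK293 cells carrying a splicing-competent luciferase reporter gene; test concentration not given here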
[5] = target: Fibroblast growth factor 10 (Homo sapiens) (UniProt O15520); assay: compounds binding fibroblast growth factor 10 – biochemical, small-molecule microarray, 635 nm fluorescence, primary screen (AID 1102); settings: FGF10 binding, fluorescence 635 nm, higher = more signal
[6] = test system: glycogen synthase kinase-3 (GSK3A per assay name; protocol says GSK3B); assay: compounds binding glycogen synthase kinase-3 – biochemical, small-molecule microarray, 635 nm fluorescence, GSK3A, primary screen (AID 1103); settings: fluorescence 635 nm, higher = more signal; also: the record names both GSK3A and GSK3B
[7] = target: Epidermal growth factor receptor (Homo sapiens) (UniProt P00533); assay: compounds binding epidermal growth factor receptor – biochemical, small-molecule microarray, 635 nm fluorescence, primary screen (AID 1104); settings: EGFR binding, higher = more signal;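 also: score merges 667 nm emission intensity with spot signal to noise over triplicate slides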
[8] = target: Follistatin-related protein 3 (Homo sapiens) (UniProt O95633); assay: compounds binding follistatin-related protein 3 – biochemical, small-molecule microarray, 635 nm fluorescence, primary screen (AID 1105); settings: FSTL3 binding, higher = more signal;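 also: score merges emission near 667 nm and signal to noise per printed spot across three slides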
[9] = target: Dickkopf-related protein 1 (Homo sapiens) (UniProt O94907); assay: small molecules binding DKK1 protein – biochemical, small-molecule microarray, 635 nm fluorescence scan, primary screen (AID 1106); settings: higher = more signal;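 also: score merges emission near 667 nm with signal to noise over three replicate slides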
[10] = test system: Inhibin beta A chain (activin A); assay: small molecules binding activin A – biochemical, small-molecule microarray, 635 nm fluorescence scan, primary screen (AID 1107); settings: INHBA, higher = more signal;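 also: mouse activin A protein probed at 4.33 µg/mL on printed slides; score merges bound-protein fluorescence near 667 nm with spot signal-to-noise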
[11] = test system: Human papillomavirus type 1a protein E7 (residues 44-93); assay: small molecules binding HPV E7 44-93 – biochemical, small-molecule microarray, residues 44-93, 635 nm fluorescence, primary screen (AID 1108); settings: fluorescence 635 nm, higher = more signal;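 also: E7 fragment applied at 1 µg/mL in TBST for 1 h at 4 C; score combines spot fluorescence with its signal to noise ratio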
[12] = hepatitis C replication reporter changes, two-sided – Huh7 cells, luciferase reporter, HCV replication inhibitor project, primary screen (AID 1109); settings: Huh7 HCV replicon luciferase reporter, 48 h; higher = more signal;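 also: huh7 hepatoma cells harbouring a luciferase neomycin HCV replicon reporter; luciferase luminescence as measure of HCV replicon replication; test concentration not given here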
[13] = target: Left-right determination factor 2 (Homo sapiens) (UniProt O00292); assay: small molecules binding LEFTY2 protein – biochemical, small-molecule microarray, 635 nm fluorescence scan, primary screen (AID 1110); settings: higher = more signal
[14] = target: Calmodulin-1 (Homo sapiens) (UniProt P0DP23); assay: small molecules binding calmodulin-1 with EGTA – biochemical, small-molecule microarray, Cy5-labelled CALM1, profiling panel (AID 1111); settings: Cy5-CALM1 binding fluorescence, higher = more signal;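 also: labelled calmodulin applied in Tris saline Tween buffer holding calcium plus EGTA and DTT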
[15] = target: Calmodulin-1 (Homo sapiens) (UniProt P0DP23); assay: small molecules binding Ca-loaded calmodulin-1 – biochemical, small-molecule microarray, Cy5-labelled CALM1, plus calcium, artefact control for SMM control-protein annotation, profiling panel (AID 1112); settings: Cy5-CALM1 binding fluorescence, higher = more signal;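 also: score merges spot fluorescence with signal to noise from triplicate slides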
[16] = probe aWnt5a binding to arrayed compounds – biochemical, biotinylated probe, 635/667 nm fluorescence, primary screen (AID 1113); settings: small-molecule microarray, higher = more signal;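 also: score merges 667 nm fluorescence intensity with signal-to-noise per printed feature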
[17] = probe aShh binding to arrayed compounds – biochemical, biotinylated probe, 635/667 nm fluorescence, primary screen (AID 1114); settings: small-molecule microarray, higher = more signal;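 also: probe is biotin-labelled aShh protein from a stem cell growth factor screen; measures binding of labelled protein to compounds printed on the slide; score merges feature fluorescence at 667 nm with signal-to-noise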
[18] = probe aNog binding to arrayed compounds – biochemical, biotinylated probe, 635/667 nm fluorescence, primary screen (AID 1115); settings: small-molecule microarray, higher = more signal;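 also: probe is biotinylated aNog protein used at 0.15 µg/mL for 1 h at 4 C; z-score combines 667 nm fluorescence of each spot with its signal to noise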
[19] = target: Torsin-1A-interacting protein 1 (Homo sapiens) (UniProt Q5JTV8); assay: compound microarray binding of lysate hLAP1 – cell lysate, small-molecule microarray, COS7 lysate, 635/667 nm fluorescence, primary screen (AID 1116); settings: 635 nm fluorescence, higher = more signal
[20] = target: Alpha-bungarotoxin (Bungarus multicinctus) (UniProt P60615); assay: compounds binding labelled alpha-BTX control protein – biochemical, small-molecule microarray, Alexa647 label, 635/667 nm fluorescence, artefact control for SMM control protein annotation, profiling panel (AID 1117); settings: alpha-BTX-A647 binding fluorescence, higher = more signal
Sequence of Alpha-bungarotoxin (Bungarus multicinctus) (P60615 whole entry, looked up): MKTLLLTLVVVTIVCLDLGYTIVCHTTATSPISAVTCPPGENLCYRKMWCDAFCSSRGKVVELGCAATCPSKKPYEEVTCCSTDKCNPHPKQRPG

Sequence of Follistatin-related protein 3 (Homo sapiens) (O95633 whole entry, looked up): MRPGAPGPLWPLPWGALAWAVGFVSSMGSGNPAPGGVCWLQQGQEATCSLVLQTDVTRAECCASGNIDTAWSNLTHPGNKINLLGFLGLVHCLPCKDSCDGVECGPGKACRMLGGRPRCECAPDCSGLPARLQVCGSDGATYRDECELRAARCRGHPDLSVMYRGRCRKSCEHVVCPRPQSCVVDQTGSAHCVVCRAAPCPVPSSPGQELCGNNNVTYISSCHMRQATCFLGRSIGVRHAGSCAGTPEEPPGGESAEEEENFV
Sequence of Epidermal growth factor receptor (Homo sapiens) (P00533 whole entry, looked up): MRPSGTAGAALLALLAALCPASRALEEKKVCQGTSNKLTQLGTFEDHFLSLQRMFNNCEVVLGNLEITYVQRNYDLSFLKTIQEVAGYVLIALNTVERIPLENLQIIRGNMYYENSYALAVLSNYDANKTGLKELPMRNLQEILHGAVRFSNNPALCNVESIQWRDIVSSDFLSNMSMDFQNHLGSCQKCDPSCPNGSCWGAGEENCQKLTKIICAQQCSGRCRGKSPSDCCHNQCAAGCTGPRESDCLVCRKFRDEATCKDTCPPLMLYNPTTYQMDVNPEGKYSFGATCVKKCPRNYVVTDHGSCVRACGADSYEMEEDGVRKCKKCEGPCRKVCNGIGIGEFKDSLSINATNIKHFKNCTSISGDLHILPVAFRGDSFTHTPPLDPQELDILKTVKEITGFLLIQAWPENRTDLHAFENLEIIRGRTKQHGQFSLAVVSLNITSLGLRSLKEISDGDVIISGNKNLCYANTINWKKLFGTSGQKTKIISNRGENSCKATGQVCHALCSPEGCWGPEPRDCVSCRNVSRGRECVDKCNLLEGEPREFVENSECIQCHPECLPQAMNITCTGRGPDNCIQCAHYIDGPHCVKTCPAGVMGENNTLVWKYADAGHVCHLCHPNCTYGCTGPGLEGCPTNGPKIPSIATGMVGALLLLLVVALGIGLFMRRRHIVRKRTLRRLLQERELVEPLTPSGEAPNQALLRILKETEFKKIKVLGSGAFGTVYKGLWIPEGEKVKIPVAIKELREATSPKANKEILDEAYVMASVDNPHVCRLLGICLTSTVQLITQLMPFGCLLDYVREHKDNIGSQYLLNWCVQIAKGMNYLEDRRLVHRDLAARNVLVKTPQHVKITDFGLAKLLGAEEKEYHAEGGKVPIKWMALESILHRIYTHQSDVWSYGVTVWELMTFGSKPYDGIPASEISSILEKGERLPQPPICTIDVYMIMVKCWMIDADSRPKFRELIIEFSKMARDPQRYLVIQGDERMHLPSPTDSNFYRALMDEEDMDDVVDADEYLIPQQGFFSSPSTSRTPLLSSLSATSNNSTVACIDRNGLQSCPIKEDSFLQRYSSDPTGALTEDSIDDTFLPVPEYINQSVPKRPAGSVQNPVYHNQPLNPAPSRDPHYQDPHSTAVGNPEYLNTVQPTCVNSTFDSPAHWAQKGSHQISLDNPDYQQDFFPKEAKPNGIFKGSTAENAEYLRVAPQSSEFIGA
Sequence of Fibroblast growth factor 10 (Homo sapiens) (O15520 whole entry, looked up): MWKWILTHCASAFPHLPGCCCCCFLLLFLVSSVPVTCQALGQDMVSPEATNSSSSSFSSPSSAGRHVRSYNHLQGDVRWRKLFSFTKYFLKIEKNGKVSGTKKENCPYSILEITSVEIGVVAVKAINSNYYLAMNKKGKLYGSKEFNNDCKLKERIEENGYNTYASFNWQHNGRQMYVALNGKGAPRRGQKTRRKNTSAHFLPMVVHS
Sequence of Torsin-1A-interacting protein 1 (Homo sapiens) (Q5JTV8 whole entry, looked up): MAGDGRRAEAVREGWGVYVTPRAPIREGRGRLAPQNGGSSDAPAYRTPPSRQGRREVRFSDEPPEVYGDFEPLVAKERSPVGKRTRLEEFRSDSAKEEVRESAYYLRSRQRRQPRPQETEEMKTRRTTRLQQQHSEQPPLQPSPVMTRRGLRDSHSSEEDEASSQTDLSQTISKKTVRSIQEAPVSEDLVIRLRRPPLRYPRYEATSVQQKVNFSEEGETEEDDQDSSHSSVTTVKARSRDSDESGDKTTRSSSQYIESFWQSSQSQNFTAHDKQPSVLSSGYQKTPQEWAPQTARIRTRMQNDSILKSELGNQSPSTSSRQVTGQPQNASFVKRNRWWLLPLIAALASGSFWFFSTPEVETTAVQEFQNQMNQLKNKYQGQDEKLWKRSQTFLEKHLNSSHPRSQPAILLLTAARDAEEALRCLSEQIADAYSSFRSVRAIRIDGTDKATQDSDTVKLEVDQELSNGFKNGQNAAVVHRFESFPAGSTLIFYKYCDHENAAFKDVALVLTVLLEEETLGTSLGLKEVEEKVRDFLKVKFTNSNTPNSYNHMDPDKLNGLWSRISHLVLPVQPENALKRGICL
Sequence of Dickkopf-related protein 1 (Homo sapiens) (O94907 whole entry, looked up): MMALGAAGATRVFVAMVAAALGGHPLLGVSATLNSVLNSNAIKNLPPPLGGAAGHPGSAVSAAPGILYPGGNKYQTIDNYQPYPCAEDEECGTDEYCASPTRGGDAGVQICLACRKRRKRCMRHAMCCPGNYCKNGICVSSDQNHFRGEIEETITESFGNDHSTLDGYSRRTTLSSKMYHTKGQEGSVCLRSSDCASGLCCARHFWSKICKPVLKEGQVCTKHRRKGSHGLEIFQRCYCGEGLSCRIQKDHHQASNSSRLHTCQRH
Sequence of Left-right determination factor 2 (Homo sapiens) (O00292 whole entry, looked up): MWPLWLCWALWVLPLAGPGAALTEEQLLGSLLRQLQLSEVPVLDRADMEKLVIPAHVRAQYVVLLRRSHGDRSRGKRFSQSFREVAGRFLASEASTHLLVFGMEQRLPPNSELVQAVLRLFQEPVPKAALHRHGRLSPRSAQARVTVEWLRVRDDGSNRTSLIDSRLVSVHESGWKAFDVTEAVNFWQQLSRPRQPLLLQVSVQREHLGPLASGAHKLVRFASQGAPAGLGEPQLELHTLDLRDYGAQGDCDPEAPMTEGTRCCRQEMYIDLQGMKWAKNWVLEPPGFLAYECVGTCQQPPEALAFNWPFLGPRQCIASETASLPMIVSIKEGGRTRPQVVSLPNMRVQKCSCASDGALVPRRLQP

| Structure (SMILES) | composite z-score [1] | composite z-score [2] | composite z-score [3] | z-score [4] | composite z-score [5] | composite z-score [6] | composite z-score [7] | composite z-score [8] | composite z-score [9] | composite z-score [10] | composite z-score [11] | z-score [12] | composite z-score [13] | composite z-score [14] | composite z-score [15] | composite z-score [16] | composite z-score [17] | composite z-score [18] | composite z-score [19] | composite z-score [20] |
| --- | --- | --- | --- | --- | --- | --- | --- | --- | --- | --- | --- | --- | --- | --- | --- | --- | --- | --- | --- | --- |
| CO[C@H]1O[C@H](CO)[C@@H](OC(=O)c2ccc(Br)cc2)[C@@H]2OC(=O)[C@H](Cc3ccccc3)C/C=C/C[C@@H](Cc3ccccc3)C(=O)O[C@@H]12 | 1.14 | -0.407 | 0.0962 | -0.511 (inactive) | 0.583 | 0.186 | 0.287 | 0.435 | 0.214 | 1.24 | 0.79 | -3.01 | 0.109 | 0.575 | -0.662 | -0.275 | -0.23 | -0.542 | 0.706 | 0.142 |
| COCCCNC(=O)[C@@]1(c2ccc([N+](=O)[O-])cc2)CC(=O)N(C(C)C)[C@@H]1c1ccc(CO)cc1 | 0.0788 | 0.46 | 0.8 | 0.0532 (inactive) | -0.512 | -0.63 | 0.608 | 0.373 | 0.289 | 1.07 | -1.48 | 0.198 | -0.195 | -1.61 | -0.129 | 0.0559 | -0.211 | -0.261 | 1.94 | 1.88 |
| COCCOC(=O)N1C(=O)[C@@]2(c3cc(C#CC4=CCCCC4)ccc31)[C@H](c1ccc(O)cc1)N1[C@H](c3ccccc3)[C@H](c3ccccc3)OC(=O)[C@H]1[C@@H]2C(=O)NC[C@H](O)c1ccccc1 | 0.535 | 0.0353 | 0.129 | -0.586 (inactive) | 1.12 | 0.348 | 0.462 | 1.17 | 0.557 | 0.528 | 1.39 | -1.66 | 0.623 | 0.713 | 0.135 | 0.0324 | 0.296 | -0.614 | 1.39 | 0.791 |
| O=C1C2C=CC(C(O)c3ccc(I)cc3)N(Nc3ccccc3)C2C(=O)N1c1ccccc1 (stereo not given) | 1.1 | 1.06 | 1.21 | 0.189 (inactive) | 0.455 | 1.29 | 0.0244 | 0.859 | 0.263 | 1.06 | 0.898 | 0.0376 | 0.0988 | 2.51 | 1.2 | -0.0399 | 0.184 | 1.4 | 1.83 | 1.71 |
| COCCCNC(=O)[C@@]1(Sc2ccc(C)cc2)CC(=O)N(C(C)C)[C@@H]1c1ccc(CO)cc1I | 1.03 | -0.0358 | 0.836 | -2.25 (inactive) | -0.0668 | -0.0859 | -0.839 | -0.665 | -1.12 | 0.978 | 1.27 | -3.44 | -0.327 | -0.0081 | -0.0868 | -0.096 | -0.291 | -0.289 | 0.722 | 0.487 |
| COc1ccc(C#Cc2ccc3c(c2)[C@]2(C(=O)N3)[C@H](c3ccc(OCCO)cc3)N3[C@H](c4ccccc4)[C@H](c4ccccc4)OC(=O)[C@H]3[C@@H]2C(=O)N2CCc3cc(OC)c(OC)cc3C2)cc1 | 1.38 | 1.5 | 0.185 | -0.517 (inactive) | 1.23 | 1.28 | 0.871 | 1.01 | 1.28 | -0.258 | 1.33 | -1.23 | 0.461 | 1.08 | 0.684 | -0.0215 | 0.0589 | -0.155 | 0.168 | 0.841 |
| Cc1cccc([C@H]2C[C@H]3C(Br)=C[C@@H]2C(=O)[C@]32CO2)c1 | -0.256 | -0.423 | -0.0607 | -0.517 (inactive) | -0.711 | -0.869 | -0.0431 | -0.412 | 0.404 | 1.37 | -0.97 | -2.5 | 0.174 | -0.206 | -0.41 | -0.18 | -0.341 | -0.0784 | -0.188 | 0.106 |
| CN1C(=O)C2C=CC(C(O)c3cc(C(F)(F)F)cc(C(F)(F)F)c3)N(NC(=O)OC(C)(C)C)C2C1=O (stereo not given) | 0.733 | 0.781 | 1.05 | -0.149 (inactive) | 0.959 | 1.3 | 0.497 | 1.32 | -0.868 | 0.279 | 1.38 | -1.24 | 0.106 | 2.45 | 0.666 | -0.0607 | -0.0626 | 2.04 | 1.48 | 1.23 |
| COc1ccc([Si](C)(C)[C@H]2[C@H](CC(=O)N3Cc4ccccc4C[C@H]3CO)O[C@@]3(C(=O)N(Cc4ccc(N5C(=O)c6cccc7cccc5c67)cc4)c4ccccc43)[C@@H]2C)cc1 | 0.959 | -0.247 | -0.0288 | -0.91 (inactive) | 0.884 | 1.28 | 0.868 | 1.31 | 0.879 | 0.473 | 1.3 | -3.26 | 0.952 | 0.732 | 0.049 | -0.124 | -0.279 | -0.49 | 1.65 | 0.609 |
| CCOC(=O)C1=C[C@@H](c2ccccc2)N(S(=O)(=O)c2ccc(C)cc2)[C@H]1c1ccccc1 | 0.394 | 0.0612 | 0.753 | -0.924 (inactive) | -0.0005 | -0.193 | 0.0794 | -0.0021 | -0.399 | 1.46 | 0.0627 | 0.235 | -0.063 | 0.997 | 0.209 | -0.124 | -0.138 | 1.13 | -0.109 | 0.291 |
